According to PubChem BioAssay (NCATS):
Records with an inconclusive call do not appear. Unmarked numbers belong to inactive results. The source made the active and inactive calls. The call rests on the fitted dose curve; in most records, active means well fitted inhibition curve with a large enough effect; inconclusive means small, poorly fitted or top-dose-only effect; inactive means flat fitted curve, though single readings scatter.
On the % scale 0 is the no-effect control and ±100 the full control effect; potency means the concentration at half of the fitted maximal effect.

These molecules were tested against Phospholipid hydroperoxide glutathione peroxidase GPX4 (Homo sapiens) (UniProt P36969) (assay: Primary qHTS Assay for Inhibitors of Recombinant Selenoprotein Glutathione Peroxidase 4 (GPX4) (AID 1845192; further: nearly all actives have a fitted effect of over 65% in size)). Conditions: recombinant GPX4, GR-coupled NADPH fluorescence, 15 min; series mostly up to 50 µM; activity change, negative = inhibition: at the top concentration.
Phospholipid hydroperoxide glutathione peroxidase GPX4 (Homo sapiens), sequence (P36969 whole entry, looked up): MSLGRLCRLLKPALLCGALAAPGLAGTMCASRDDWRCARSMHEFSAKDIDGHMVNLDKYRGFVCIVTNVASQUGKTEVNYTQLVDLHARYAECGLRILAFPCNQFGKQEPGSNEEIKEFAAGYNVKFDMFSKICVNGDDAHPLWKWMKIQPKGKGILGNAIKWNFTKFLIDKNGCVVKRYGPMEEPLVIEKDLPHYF
Method in brief: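 NADPH consumption, followed by fluorescence at 340/450 nm between 0 and 15 min, reports GPX4 activity via coupled glutathione reductase (100 nM). Enzyme 200 nM was pre-exposed to compound 30 min; 0.5 mM cumene hydroperoxide and 1 mM GSH served as substrates.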
In the case of CO[C@H]1C=CO[C@@]2(C)Oc3c(C)c(O)c4c(O)c(c(/C=N/N5CCN(C)CC5)c(O)c4c3C2=O)NC(=O)/C(C)=C\C=C[C@H](C)[C@H](O)[C@@H](C)[C@@H](O)[C@@H](C)[C@H](OC(C)=O)[C@@H]1C, the Potency is reported as 17.8 µM (active).
With NCCNC(=O)c1ccc(Cl)cn1 the “activity change, negative = inhibition” value was 4.86%.
C=C[C@H]1CN2CC[C@H]1C[C@@H]2[C@@H](O)c1ccnc2ccc(OC)cc12 was tested, and the Potency was “inactive”.
For C=C[C@H]1CN2CC[C@H]1C[C@H]2[C@H](O)c1ccnc2ccc(OC)cc12, the “activity change, negative = inhibition” value was -16.1%.
With CCCCCCCCCCCCCCCCO the “outcome” value was “inactive”.
For CC1=C(C(=O)O)N2C(=O)[C@@H](NC(=O)[C@H](N)c3ccccc3)[C@H]2SC1, the “activity change, negative = inhibition” value was -12.5%.
With COc1ccc(C(=O)c2ccccc2O)c(O)c1 the “activity change, negative = inhibition” value was -17.9%.
For CC(=O)OCC1=C(C(=O)O)N2C(=O)[C@@H](NC(=O)CSc3ccncc3)[C@H]2SC1, the “outcome” value was “inactive”.
For COc1cc(N)c(Cl)cc1C(=O)NC1CCN(Cc2ccccc2)CC1, the “outcome” value was “inactive”.
For CC[C@H](c1ccc(O)cc1)[C@@H](CC)c1ccc(O)cc1, the “activity change, negative = inhibition” value was -13.4%.
CCCN(CCc1cccs1)[C@H]1CCc2c(O)cccc2C1 was tested, and the “activity change, negative = inhibition” value was -29.3%.
CC(=C(CCOC(=O)C(C)C)SSC(CCOC(=O)C(C)C)=C(C)N(C=O)Cc1cnc(C)nc1N)N(C=O)Cc1cnc(C)nc1N was tested, and the “outcome” value was “inactive”.
In the case of CN1CCN(C2=Nc3ccccc3Sc3ccc(Cl)cc32)CC1, the “activity change, negative = inhibition” value is reported as -3.05%.
With O=C(Nc1ccccc1)OCC(CN1CCCCC1)OC(=O)Nc1ccccc1 (stereo unspecified) the “activity change, negative = inhibition” value was -27.8%.
With COC(=O)C(c1ccccc1Cl)N1CCc2sccc2C1 (stereo unspecified) the “outcome” value was “inactive”.
With O=C(O)CCC(=O)Nc1ccc(S(=O)(=O)Nc2nccs2)cc1 the “outcome” value was “inactive”.
